For some assays here: Entries with a potency or affinity are not part of this list.
Assays:
Parameters in all cases: scale not given: direction of the effect not stated beside the values
[1] = target: Protein translocase subunit SecA (Escherichia coli (strain K12)) (UniProt P10408); assay: Assay to Identify E. coli SecA ATPase Inhibitors; assay type: functional; settings: 30 µM
[2] = target: T1, Ubiquitin-activating enzyme e1, putative (Leishmania donovani (strain BPK282A1)) (UniProt E9BSI1); assay: Leishmania donovani Ubiquitin Activating Enzyme (LdE1); assay type: functional; settings: 30 µM
T1 sequence (whole entry): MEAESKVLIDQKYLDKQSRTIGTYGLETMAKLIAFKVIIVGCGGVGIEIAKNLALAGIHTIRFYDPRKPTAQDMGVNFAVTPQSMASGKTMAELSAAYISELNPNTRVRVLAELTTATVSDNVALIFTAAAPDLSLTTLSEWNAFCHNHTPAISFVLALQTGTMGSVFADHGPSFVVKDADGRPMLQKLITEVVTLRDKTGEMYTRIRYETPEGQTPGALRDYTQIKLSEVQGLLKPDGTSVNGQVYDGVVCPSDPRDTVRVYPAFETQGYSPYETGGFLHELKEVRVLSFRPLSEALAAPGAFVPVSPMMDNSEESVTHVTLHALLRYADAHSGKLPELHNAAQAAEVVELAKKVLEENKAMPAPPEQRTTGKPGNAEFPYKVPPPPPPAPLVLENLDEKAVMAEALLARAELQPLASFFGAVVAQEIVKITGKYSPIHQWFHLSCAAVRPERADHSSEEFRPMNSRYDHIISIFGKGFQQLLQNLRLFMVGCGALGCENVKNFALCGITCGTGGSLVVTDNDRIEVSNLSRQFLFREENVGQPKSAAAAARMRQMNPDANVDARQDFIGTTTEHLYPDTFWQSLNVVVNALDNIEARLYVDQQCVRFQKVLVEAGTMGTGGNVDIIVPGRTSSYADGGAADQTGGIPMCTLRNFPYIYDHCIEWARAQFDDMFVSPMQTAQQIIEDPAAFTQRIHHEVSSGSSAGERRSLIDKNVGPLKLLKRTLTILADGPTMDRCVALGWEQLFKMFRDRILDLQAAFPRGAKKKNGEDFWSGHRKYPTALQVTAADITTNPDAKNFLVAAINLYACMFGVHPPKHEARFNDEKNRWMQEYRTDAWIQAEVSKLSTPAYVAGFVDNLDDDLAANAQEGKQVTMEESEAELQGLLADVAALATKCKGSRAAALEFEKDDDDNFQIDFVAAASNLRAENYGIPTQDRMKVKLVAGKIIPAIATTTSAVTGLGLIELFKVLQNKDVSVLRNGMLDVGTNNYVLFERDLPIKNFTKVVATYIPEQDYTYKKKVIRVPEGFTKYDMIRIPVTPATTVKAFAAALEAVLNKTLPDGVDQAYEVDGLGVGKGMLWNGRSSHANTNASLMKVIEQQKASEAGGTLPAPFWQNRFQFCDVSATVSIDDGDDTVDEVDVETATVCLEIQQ

[3] = target: AMP-activated protein kinase, AMPK (Homo sapiens) (UniProt P54646+O43741+P54619+Q9UGJ0+Q9Y478+Q13131+Q9UGI9); assay: AMP-dependent Kinase enzyme assay. An in vitro enzyme assay that detects ADP turnover that is directly proportional to AMPK activity. This uses naive AMPK that is activated during the assay with MK-8722; assay type: functional; settings: 30 µM
[4] = target: Sialic acid-binding Ig-like lectin 9 (Homo sapiens) (UniProt Q9Y336); assay: Hs-Siglec9 ALPHAscreen SOP 20170721; settings: 10 µM
[5] = system: Trypanosoma cruzi; assay: Trypanosoma cruzi phosphomannomutase and mannose-1-phosphate guanylyltransferase assay; assay type: functional; settings: 10 µM
[6] = target: T2, Arginase-2, mitochondrial (Homo sapiens) (UniProt P78540); assay: in vitro enzyme assay to detect the production of urea directly proportional to the activity of Arginase II; assay type: functional; settings: 33.3 µM; also: in the data most compounds retested in dose-response had high values
T2 sequence (whole entry): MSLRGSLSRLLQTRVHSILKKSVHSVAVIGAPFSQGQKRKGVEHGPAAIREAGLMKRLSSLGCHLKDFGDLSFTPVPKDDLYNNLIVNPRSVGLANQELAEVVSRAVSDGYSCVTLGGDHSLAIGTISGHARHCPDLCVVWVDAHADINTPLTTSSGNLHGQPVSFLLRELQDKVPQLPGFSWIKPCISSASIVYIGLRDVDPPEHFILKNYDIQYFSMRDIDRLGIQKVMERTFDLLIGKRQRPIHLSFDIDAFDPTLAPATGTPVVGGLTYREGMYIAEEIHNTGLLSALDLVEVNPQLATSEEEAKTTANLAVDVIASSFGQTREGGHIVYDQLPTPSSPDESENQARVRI

[7] = target: T3, Proteasome subunit beta (Trypanosoma cruzi) (UniProt O96673); assay: Trypanosoma cruzi proteasome chymotrypsin-like activity (TcProtChymo) assay.; also: in the data most compounds retested in dose-response had high values; assay type: functional; settings: 9.37 µM
T3 sequence (whole entry): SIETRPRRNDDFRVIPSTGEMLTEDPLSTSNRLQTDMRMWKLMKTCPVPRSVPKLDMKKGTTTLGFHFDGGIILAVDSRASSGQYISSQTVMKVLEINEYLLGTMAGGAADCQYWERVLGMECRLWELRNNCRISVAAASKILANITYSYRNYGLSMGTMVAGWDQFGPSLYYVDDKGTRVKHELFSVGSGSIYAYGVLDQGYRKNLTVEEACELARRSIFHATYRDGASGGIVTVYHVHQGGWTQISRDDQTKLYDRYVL

[8] = organism: Homo sapiens; assay: To identify inhibition of the IFN signalling (Jak-Stat) pathway via expression of an eGFP reporter gene under the control of an IFN-stimulated response element (ISRE) containing MxA promoter.; assay type: functional; settings: 30 µM
[9] = target: T4, Tyrosyl-tRNA synthetase, putative (Trypanosoma cruzi (strain CL Brener)) (UniProt Q4DSP6); assay: Trypanosoma cruzi tyrosyl tRNA synthetase (TcYRS) _High Tyrosine SOP; assay type: functional; settings: 30 µM; also: in the data most compounds retested in dose-response had high values
T4 sequence (whole entry): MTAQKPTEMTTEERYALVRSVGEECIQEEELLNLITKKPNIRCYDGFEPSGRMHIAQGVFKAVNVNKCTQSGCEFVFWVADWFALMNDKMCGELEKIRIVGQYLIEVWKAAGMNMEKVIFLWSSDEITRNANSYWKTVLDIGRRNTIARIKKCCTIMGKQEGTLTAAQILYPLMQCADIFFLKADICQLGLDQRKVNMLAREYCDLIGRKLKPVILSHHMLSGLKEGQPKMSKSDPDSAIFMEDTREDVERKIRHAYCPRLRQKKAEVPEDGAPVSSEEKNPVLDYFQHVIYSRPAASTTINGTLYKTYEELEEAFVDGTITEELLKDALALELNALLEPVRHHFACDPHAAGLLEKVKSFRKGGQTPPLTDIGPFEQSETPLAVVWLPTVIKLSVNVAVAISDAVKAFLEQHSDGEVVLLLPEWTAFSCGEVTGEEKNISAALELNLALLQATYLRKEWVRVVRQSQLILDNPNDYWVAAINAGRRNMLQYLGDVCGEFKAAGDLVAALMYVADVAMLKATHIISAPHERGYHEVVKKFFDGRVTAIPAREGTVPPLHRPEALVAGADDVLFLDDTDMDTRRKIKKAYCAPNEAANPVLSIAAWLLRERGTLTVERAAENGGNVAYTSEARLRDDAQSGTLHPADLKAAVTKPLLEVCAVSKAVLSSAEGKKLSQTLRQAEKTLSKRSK

[10] = target: T4, Tyrosyl-tRNA synthetase, putative (Trypanosoma cruzi (strain CL Brener)); assay: Trypanosoma cruzi tyrosyl tRNA synthetase (TcYRS) SOP; assay type: functional; settings: 30 µM
[11] = target: Chromo domain-containing protein 1 (Saccharomyces cerevisiae (strain ATCC 204508 / S288c) (Baker's yeast)) (UniProt P32657); assay: ScCHD-1 Enzyme Inhibition Assay; assay type: functional; settings: 30 µM; also: in the data most compounds retested in dose-response had high values
Chain of Chromo domain-containing protein 1 (Saccharomyces cerevisiae (strain ATCC 204508 / S288c) (Baker's yeast)) (P32657 whole entry, the tested form may be a part): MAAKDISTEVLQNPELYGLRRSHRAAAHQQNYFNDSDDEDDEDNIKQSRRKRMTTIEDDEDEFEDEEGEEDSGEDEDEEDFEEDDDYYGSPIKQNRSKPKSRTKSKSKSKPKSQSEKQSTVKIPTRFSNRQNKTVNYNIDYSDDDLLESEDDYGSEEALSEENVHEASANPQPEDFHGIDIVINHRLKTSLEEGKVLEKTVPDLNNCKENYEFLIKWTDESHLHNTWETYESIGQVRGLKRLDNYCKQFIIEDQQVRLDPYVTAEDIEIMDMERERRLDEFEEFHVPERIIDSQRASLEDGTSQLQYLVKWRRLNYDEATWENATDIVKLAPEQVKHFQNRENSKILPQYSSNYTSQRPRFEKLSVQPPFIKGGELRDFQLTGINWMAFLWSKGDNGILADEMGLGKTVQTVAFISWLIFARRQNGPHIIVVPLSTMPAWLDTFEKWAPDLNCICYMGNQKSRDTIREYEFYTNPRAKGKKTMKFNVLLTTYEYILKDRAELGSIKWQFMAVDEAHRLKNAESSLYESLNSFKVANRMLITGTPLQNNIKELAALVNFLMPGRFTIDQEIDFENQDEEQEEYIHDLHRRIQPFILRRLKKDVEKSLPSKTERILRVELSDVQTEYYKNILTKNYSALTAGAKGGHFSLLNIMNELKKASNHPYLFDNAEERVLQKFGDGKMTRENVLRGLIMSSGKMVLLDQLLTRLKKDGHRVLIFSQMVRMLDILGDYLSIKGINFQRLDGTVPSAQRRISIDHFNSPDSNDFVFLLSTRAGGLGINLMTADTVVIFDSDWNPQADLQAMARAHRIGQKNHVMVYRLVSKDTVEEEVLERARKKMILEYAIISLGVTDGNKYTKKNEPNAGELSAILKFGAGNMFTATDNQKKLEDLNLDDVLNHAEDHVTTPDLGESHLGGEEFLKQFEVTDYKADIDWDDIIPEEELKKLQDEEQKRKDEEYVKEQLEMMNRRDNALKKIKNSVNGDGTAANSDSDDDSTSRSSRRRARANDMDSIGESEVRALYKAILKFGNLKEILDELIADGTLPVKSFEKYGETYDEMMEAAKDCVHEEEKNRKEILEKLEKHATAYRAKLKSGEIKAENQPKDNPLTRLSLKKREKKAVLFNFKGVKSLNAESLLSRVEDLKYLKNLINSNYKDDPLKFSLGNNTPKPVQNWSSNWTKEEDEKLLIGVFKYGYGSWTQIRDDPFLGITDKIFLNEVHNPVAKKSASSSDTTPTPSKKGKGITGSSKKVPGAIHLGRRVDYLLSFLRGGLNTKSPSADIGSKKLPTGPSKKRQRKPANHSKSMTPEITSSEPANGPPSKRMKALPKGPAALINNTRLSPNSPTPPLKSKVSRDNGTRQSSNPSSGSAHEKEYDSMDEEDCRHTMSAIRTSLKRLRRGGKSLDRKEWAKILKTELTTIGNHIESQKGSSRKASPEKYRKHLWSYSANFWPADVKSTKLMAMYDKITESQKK

Chain of Protein translocase subunit SecA (Escherichia coli (strain K12)) (P10408 whole entry): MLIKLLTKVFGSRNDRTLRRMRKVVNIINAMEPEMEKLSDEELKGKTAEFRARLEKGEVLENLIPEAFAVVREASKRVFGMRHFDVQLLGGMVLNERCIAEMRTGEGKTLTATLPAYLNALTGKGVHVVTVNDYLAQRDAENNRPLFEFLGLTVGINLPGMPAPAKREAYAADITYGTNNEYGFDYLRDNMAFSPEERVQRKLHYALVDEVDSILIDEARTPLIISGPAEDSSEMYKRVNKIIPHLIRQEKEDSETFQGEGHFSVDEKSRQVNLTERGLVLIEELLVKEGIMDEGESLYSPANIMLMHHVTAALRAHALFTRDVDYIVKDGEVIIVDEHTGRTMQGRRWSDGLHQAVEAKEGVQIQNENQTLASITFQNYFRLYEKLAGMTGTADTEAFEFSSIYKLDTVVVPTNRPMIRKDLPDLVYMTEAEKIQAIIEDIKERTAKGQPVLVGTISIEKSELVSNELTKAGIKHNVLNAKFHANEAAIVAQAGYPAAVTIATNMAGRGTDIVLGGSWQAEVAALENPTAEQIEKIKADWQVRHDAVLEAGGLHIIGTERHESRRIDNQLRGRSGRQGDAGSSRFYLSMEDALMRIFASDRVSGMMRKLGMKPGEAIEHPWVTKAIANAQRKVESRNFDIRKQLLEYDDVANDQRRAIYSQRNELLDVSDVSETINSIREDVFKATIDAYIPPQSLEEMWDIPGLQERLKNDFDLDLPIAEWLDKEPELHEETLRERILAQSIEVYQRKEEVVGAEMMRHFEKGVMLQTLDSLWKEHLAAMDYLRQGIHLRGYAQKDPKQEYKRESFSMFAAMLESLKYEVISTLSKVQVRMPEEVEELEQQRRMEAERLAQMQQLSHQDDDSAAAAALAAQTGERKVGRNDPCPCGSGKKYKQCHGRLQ
Chain of Sialic acid-binding Ig-like lectin 9 (Homo sapiens) (Q9Y336 whole entry): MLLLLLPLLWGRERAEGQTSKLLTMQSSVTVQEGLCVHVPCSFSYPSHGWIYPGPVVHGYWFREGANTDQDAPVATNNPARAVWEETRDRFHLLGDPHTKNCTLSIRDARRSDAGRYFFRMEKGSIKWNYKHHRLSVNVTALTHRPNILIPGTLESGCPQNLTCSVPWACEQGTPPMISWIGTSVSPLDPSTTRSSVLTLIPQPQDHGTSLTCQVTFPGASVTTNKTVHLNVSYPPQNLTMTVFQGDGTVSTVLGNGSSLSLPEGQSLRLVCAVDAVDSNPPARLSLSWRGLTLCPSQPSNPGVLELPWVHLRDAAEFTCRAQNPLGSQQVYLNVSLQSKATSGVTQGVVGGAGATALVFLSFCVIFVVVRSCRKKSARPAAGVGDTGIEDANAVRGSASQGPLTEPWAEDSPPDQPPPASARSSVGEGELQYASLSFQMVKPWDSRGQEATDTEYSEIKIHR

Row | SMILES | Percent Effect [1] | Percent Effect [2] | Percent Effect [3] | Percent Effect [4] | Percent Effect [5] | Percent Effect [6] | Percent Effect [7] | Percent Effect [8] | Percent Effect [9] | Percent Effect [10] | Percent Effect [11]
1 | OC(CN1CCN(Cc2nnc(C3CC3)o2)CC1)c1ccccc1 (configuration not stated) | -4.5% | 10.1% | -8.23% | 15.1% | -3.31% | 1.9% | -3.19% | 17.6% | 2.46% | 13.9% | -2.36%
2 | Cc1occc1C(=O)N1CCC[C@]2(C[C@@H](OCc3ccncc3)CO2)C1 | 0.103% | 10.7% | 1.3% | 1.1% | -1.16% | -23.5% | 16.4% | -0.395% | 7.29% | 22.5% | -5.63%
3 | O=C(c1ccc2c(c1)CCCC2)N1CCOCC1c1ncon1 (configuration not stated) | -2.2% | 5.41% | -9.67% | 7.55% | 2.17% | -5.61% | 9.37% | 5.93% | 3.45% | 13.6% | -8.29%
4 | O=C(N1CCCC1)N1Cc2nccn2CC(CN2CCCC2)C1 (configuration not stated) | 0.719% | 5.41% | 7.93% | -1.18% | -5.77% | -0.955% | 25.8% | -2.41% | -1.08% | 10.3% | -2.63%
5 | CN(CCO)C[C@@H]1CN(C(=O)c2c(F)cccc2Cl)C[C@@H]1CO | -3.86% | 0% | 1.2% | 6% | -2.06% | 2.76% | 15.6% | 9.06% | 3.23% | 3.7% | -2.59%
6 | O=C(Nc1cc(C(F)(F)F)c[nH]c1=O)N1CCCSCC1 | -5.05% | 7.79% | 1.88% | 4.65% | -3.37% | 2.85% | 6.08% | 20.5% | 6.8% | 12.2% | -1.96%
7 | c1ccc(Oc2cc(CNCC3CNc4ccnn4C3)ccn2)cc1 (configuration not stated) | -2.02% | 11.4% | -0.557% | -0.022% | 5.85% | 2.37% | 11.7% | 11.8% | 19.8% | 20.2% | -13.3%
8 | COc1cc(CN(C)C(=O)NCCC2CCCO2)ccc1SC (configuration not stated) | -3% | 8.11% | -5.1% | 2.6% | 0.781% | 0.833% | 10.1% | -25.6% | -13.9% | 3.66% | -5.8%
9 | CNC(=O)N1C[C@H]2CC[C@@]3(N=C(c4ccccc4)NC3=O)[C@H]2C1 | -5.03% | 2.6% | 0.951% | 7.17% | 9.73% | -67.6% | 9.48% | 12.9% | 2.15% | 11.1% | -1.88%
10 | N#Cc1ccc(CNC(=O)NC2CCN(CC(F)F)CC2)cc1 | -5.31% | 2.7% | 0.0143% | 20.2% | 10.8% | -2.23% | 12.3% | 8.62% | 4.3% | 16.1% | -4.65%
11 | CNc1nc(CNC(=O)Nc2ccccc2-c2noc(C)n2)cs1 | -1.81% | -2.63% | -2.79% | -0.349% | -3.19% | -1.92% | 3.01% | 17.1% | 1.47% | -4.88% | -4.83%
12 | Cc1nc(N2CCCC2)nc2c1CCN(C(=O)CC1CC1)CC2 | -4.09% | 20% | -2.46% | 4.72% | 2.75% | -7.22% | 16.1% | 9.15% | -2.12% | 10.3% | -11%
13 | CS(=O)(=O)NCCCN1CCCC1c1ccccc1 (configuration not stated) | -4.36% | 5.06% | -1.23% | 6.79% | 1.42% | 3.04% | 3.03% | -31.1% | 7.39% | 13.9% | -5.84%
14 | Cc1nc2c(c(C)c1CC(=O)Nc1ccc(Cl)cc1)c(=O)[nH]n2C | -8.55% | 10.7% | -2.37% | 20.4% | 5.36% | 6.77% | 6.97% | 11.7% | 3.83% | 13.6% | 3.39%
15 | Cc1cc(C)n(CC2CN(Cc3nc(-c4ccoc4)no3)CCO2)n1 (configuration not stated) | -0.455% | 16.2% | -10.1% | 0.775% | 6.51% | -2.81% | 5.22% | 7.72% | 3.45% | 18.5% | -11.6%
16 | Cc1occc1C(=O)N1CCOCC2(CCN(Cc3nccs3)C2)C1 (configuration not stated) | -0.601% | 2.6% | 0.286% | 7.22% | -0.688% | 5.52% | 9.82% | -13.2% | -3.23% | -6.17% | 2.92%
17 | c1coc(-c2noc(CN3CCC(c4ccn[nH]4)CC3)n2)c1 | -1.24% | 5.41% | -3.37% | 31.9% | 5.02% | 0% | 16.4% | 3.15% | -1.59% | 7.32% | -4.25%
18 | Cc1ccc(NC2CCN(C(=O)c3cccn3C)CC2)nn1 | -10.3% | 7.79% | -16.9% | 19.7% | 11.2% | 2.85% | 18.4% | 26.6% | 10.7% | 24.4% | -12.9%
19 | Cc1nn(C)c(C)c1CCC(=O)N1CCCC1Cn1cccn1 (configuration not stated) | -4.71% | -2.7% | 5.43% | -1.49% | -3.52% | 2.08% | 3.63% | -0.691% | 1.98% | 11% | 1.96%
20 | N#Cc1ccnc(N2CCC(c3nccn3Cc3cscn3)CC2)c1 | -1.75% | 13.3% | 2.35% | 5.36% | 3.8% | 0% | 15.5% | 21.8% | 4.92% | 13.6% | -7.45%
21 | CCc1cc(C)c(C(=O)N2CCCC2CC(=O)c2cnn(C)c2)o1 (configuration not stated) | -1.93% | -1.27% | 169% | -0.655% | -1.13% | -1.5% | 7.03% | 7.3% | -1.04% | 0% | -4.62%
22 | CCN(C(=O)COC)C(c1cccnc1)c1ccc2c(c1)CCO2 (configuration not stated) | 2.93% | 2.74% | 0.259% | 5.98% | -8.13% | -1.2% | 19.8% | 5.88% | 9.38% | 11.1% | -1.24%

Source: ChEMBL document CHEMBL3988442, “University of Dundee, Small-Polar-MMV Screening Library” (2021)
